The whole screen tested about 65,000 compounds, of which about 2,100 (3.2%) showed an effect of 50% or more. The median lay at about -52%. This is one part of a sample in which strong results are shown more often than they occur.
These molecules were tested on Plasmodium falciparum (assay: Screen against P. falciparum Asexual Blood Stage (ABS), at 5uM). Conditions: tested at 5 uM.
Type: functional, Dd2

| Compound | INHIBITION |
| --- | --- |
| CCNc1ncc(CN2C[C@@H]3CC[C@H]2CN(C(=O)C2CCC2)C3)cn1 | -47.5% |
| Cc1cccc(CSc2ncc(Br)c(C(=O)O)n2)c1 | -52.3% |
| Cc1nnc(N2CCCC3(CN(Cc4ccc(F)cc4)CCO3)C2)o1 (stereo not given) | -65.4% |
| COCC1(C(=O)N[C@H]2CN(c3nnc(C)s3)C[C@@H]2C2CC2)CCC1 | -176% |
| Cc1cc(C)c2cc(CNCC3CCCO3)c3nn(C)c(=O)n3c2c1 (stereo not given) | 7.98% |
| O=C1CCC2(CCN(c3cccc(C(F)(F)F)n3)CC2)CN1CCO | -33.7% |
| CCCc1ccc(C(=O)N2Cc3c(Cn4ccnc4)nn(C)c3C2)cc1 | -64.1% |
| Cn1cnc2c(N3CCCC3)nc(C3CCN(CC4CC4)CC3)cc21 | 68.8% |
| COCCN1C[C@@H]2[C@@H](OC)CCN(Cc3ccco3)[C@@H]2C1 | -1.85% |
| Cc1ccccc1CN1CCC(c2nn(CCN)c3nccnc23)C1 (stereo not given) | 60.9% |
| COc1cccc(CN2C[C@H]3CCNCC[C@H]3S2(=O)=O)c1 | 17.1% |
| O=C(NCc1cccnc1)[C@@H]1C[C@H]2[C@H](CCN2c2ncccn2)O1 | -112% |
| Cc1cnn(CCNCc2ccccc2OCc2ccccn2)c1 | 67% |
| Cc1[nH]c(=O)[nH]c(=O)c1CN1CCCC(CCc2ccccc2F)C1 (stereo not given) | -26.5% |
| CN(C)c1ccc(C(=O)NCc2cccnc2-n2cncn2)cc1F | -20.3% |
| CC(C)NC(=O)N1CC[C@@H](N(C)C)[C@@H]1Cc1ccccc1 | 16.7% |
| COc1ccc(F)cc1CN1CCCC(c2cc(C(N)=O)[nH]n2)C1 (stereo not given) | -14.1% |
| CCc1nc(C)c(CC(=O)N2CCC3(CC2)OCCCC3O)c(=O)[nH]1 (stereo not given) | -109% |
| Cc1n[nH]c(C)c1-c1cc(-c2cccc(O)c2)nc(N)c1C#N | -71.8% |
| COc1c(CNC2(c3ccc(Cl)cc3)CCC2)c(C)nn1C | 60.5% |
| Cc1cccc(CN2CCCC3(Cc4ccccc4CNC3=O)C2)n1 (stereo not given) | -31.3% |
| Cn1cc(Cl)cc1C(=O)N1CCCN(Cc2ccccc2)CC1 | 50.9% |
| CCN(CC)C(CNCc1ccc(O)cc1)c1ccco1 (stereo not given) | 40.1% |
| CC(C)Oc1ccc(CN2CCC(c3n[nH]c4ncccc34)CC2)cc1 | -69.9% |
| CN(Cc1cccnc1)C1CCCN(Cc2noc(C3CC3)n2)C1 (stereo not given) | 52.6% |
| CCCC(=O)N1Cc2ccccc2CC2(CCN(C)C2)C1 (stereo not given) | 8.68% |
| Cc1cc(CN2CCC(C3CCN(CC(C)C)CC3)C2)[nH]n1 (stereo not given) | -10.5% |
| CCCc1ncc(CN(CCOC)Cc2cccs2)cn1 | -70.2% |
| Cc1nnc2n1CCN(Cc1ncc(-c3ccc(F)cc3)o1)C2 | 8.55% |
| CN(C)CCn1ccnc1C1CCN(c2cc(N)nc(N)n2)CC1 | -90.3% |
